The source of these data is PubChem BioAssay (NCI).

Compounds without any hit were thinned out: in the full panel of roughly 83,000, 20% have a hit.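 Compound tested at a single concentration for 48 hours in 96-well plates; a percent growth value below 10 was scored as active.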 A number with no mark means an inactive call. Activity calls are given as the source filed them.

Common to all, as to experiment: NCI-60 one-dose screen, 48 h (100 = growth as untreated, 0 = no growth, -100 = all killed)
Details in all cases: 10 µM unless noted

Assay [1] deals with SR leukemia.
Assay [2] has as its system RPMI-8226 leukemia.
Assay [3] deals with OVCAR-8 ovarian.
For assay [4], the system named is OVCAR-5 ovarian.
Assay [5] has as its system OVCAR-4 ovarian.
Assay [6] has as its system SK-OV-3 ovarian.
The test system of assay [7] is IGROV1 ovarian.
Assay [8] deals with OVCAR-3 ovarian.
Assay [9] relates to HS 578T breast.
For assay [10], the system named is NCI/ADR-RES ovarian.

Turning to `O=C(/C=C/c1ccc(Cl)cc1)c1cccc(Nc2nc(Nc3ccccc3)nc(Nc3ccccc3)n2)c1`, the growth is 60.5% in [1]; -43.9% (active) in assay [2]; 94.9% in assay [3]; 92.9% in assay [4]; 83.6% in assay [5]; 108% in [6]. In addition, the growth in assay [7] is 13.5%; in assay [8] it was 84.7%; in assay [9], 92.7%; in assay [10], 91.9%.

Take `CC1=Nc2cnc(Nc3ccc(OCCN4CCCCC4)cc3)nc2Nc2ccccc21`: the growth in [1] is 33.7%; in assay [2], 62.7%; in assay [3], 72.9%; in assay [4], 70.7%; in assay [5], 53%; in assay [6], 34.8%. In addition, the growth in [7] is 14.7%; in assay [8] it was 68.9%; in [9], 33.6%; in assay [10], 69.8%.

On to `CCCCN[C@H]1CC[C@@]2(C)[C@@H](CC[C@@]3(C)[C@H]2[C@H](O)C[C@H]2/C(=C(\CCC=C(C)C)C(=O)OC)[C@@H](OC(C)=O)C[C@@]23C)[C@@H]1C`, for which the growth in assay [1] is 74.5%; in assay [2] it was 95.9%; in assay [3], 102%; in [4] it was 91.4%; in assay [5], 102%; in assay [6] it was 104%. Also, the growth was 99.2% in [7], 106% in assay [8], 87.3% in [9] and 100% in assay [10].

`CN1C(=O)/C(=C/c2cn(-c3ccccc3)nc2-c2ccccc2)SC1=S`: the growth was 109% in assay [1]; 108% in [2]; 105% in assay [3]; 106% in [4]; 106% in [5]; 109% in [6]. Moreover, the growth is 107% in assay [7], 121% in assay [8], 100% in assay [9] and 98.1% in assay [10].

In the case of `Oc1ccc(CN2CCC(N3CCCCC3)CC2)c2cccnc12`, the growth in assay [1] is 19.7%; in assay [2] it was 19.4%; in [3], 25%; in [4], 47.2%; in [5], 22.7%; in assay [6], 16%. Besides, the growth was 25.4% in [7], 28.8% in [8], 27.6% in assay [9] and 30.8% in assay [10].

Turning to `CCc1ccc(Oc2cn[nH]c2-c2ccc(OCCc3ccc(F)cc3)cc2O)cc1`, the growth in assay [1] was 101%; in [2], 81%; in assay [3] it was 101%; in assay [4], 90.6%; in [5], 89.5%; in [6], 102%. Besides, the growth is 97.3% in assay [7], 89.4% in [8], 93.1% in assay [9] and 89.2% in assay [10].

Take `O=C(O)CCCN1C(=O)/C(=C/C(Cl)=C/c2ccccc2)SC1=S`: the growth in [1] was 13%; in assay [2], -13.1% (active); in assay [3] it was 19.1%; in assay [4], 59%; in [5], 46.8%; in assay [6] it was 110%. Further, the growth in assay [7] is 7.37% (active); in assay [8] it was 13.6%; in assay [9], 31.6%; in assay [10], 3.81% (active).

Regarding `N#CC1=C(c2ccc(Cl)cc2)Nc2c(c(-c3ccc(Cl)cc3)nn2-c2ccccc2)C12C(=O)Nc1ccc(Cl)cc12` (stereo not given), the growth in [1] is 14.1%; in [2] it was 27.9%; in assay [3], 49.2%; in [4], 71.6%; in assay [5], 41.8%; in assay [6] it was 86.5%. Moreover, the growth is 36.7% in assay [7], 55.3% in assay [8], 57.1% in assay [9] and 52.8% in [10].

Take `Cn1c(=O)c2[nH]c(N/N=C/c3ccccc3Br)nc2n(C)c1=O`: the growth in assay [1] is 89.7%; in [2], 105%; in assay [3] it was 112%; in assay [4], 89.5%; in [5], 117%; in assay [6], 117%. Also, the growth in assay [7] is 101%; in [8], 119%; in [9], 161%; in assay [10], 104%.

Consider `C#CCn1cnc2c(Nc3cccc(NC(=O)C=C)c3)ncnc21`, for which the growth in [1] was 68.5%; in assay [2] it was 81.9%; in [3], 76.2%; in [4], 82%; in [5] it was 86.6%; in [6] it was 73.5%. Also, the growth in assay [7] is 74.8%; in assay [8], 88.5%; in [9], 74.5%; in assay [10] it was 92.5%.

Take `Nc1ncnc2c1N=C(c1ccc3c(c1)OCO3)CC(c1ccc([N+](=O)[O-])cc1)N2` (stereo not given): the growth in assay [1] is 45.6%; in assay [2], 46.2%; in assay [3], 87.3%; in [4], 75.8%; in [5], 99%; in assay [6], 86%. Further, the growth was 3.46% (active) in [7], 103% in assay [8], 74% in assay [9] and 82% in [10].

In the case of `CC(C)c1ccc(COCc2cc(CN3CCCC3)c(O)c3ncccc23)cc1`, the growth in [1] was -6.27% (active); in assay [2], -21.4% (active); in [3] it was -10.8% (active); in assay [4], 32.8%; in assay [5] it was -6.36% (active); in assay [6] it was -16.4% (active). Besides, the growth in assay [7] was 9.42% (active); in assay [8], -34.2% (active); in assay [9], 41.6%; in [10], -51.2% (active).

As to `CC1(C)CC2=C3C=C[C@@H]4[C@@]5(C)CCC(=O)C(C)(C)[C@@H]5CC[C@@]4(C)[C@]3(C)CC[C@@]2(C(=O)O)CC1=O`, the growth in assay [1] is 71.7%; in [2], 31.8%; in [3], 89.6%; in assay [4], 93.2%; in [5] it was 64.5%; in [6] it was 84.3%. The growth in [7] is 85.3%; in assay [8], 60.1%; in assay [9], 95.6%; in assay [10], 93.5%.
